AHR act: AHR activators, primary screen, cell-based, luminescence, luciferase reporter, human | Aryl hydrocarbon receptor (Homo sapiens), P35869 | AHR-responsive luciferase reporter cells | activation, % at 5 µM | 2.5% of 320,000 active; in the data active = activation above about 47%
HSF-1 act: HSF-1 activators, primary screen, NIH3T3-HGL cells, MG132 stress, luminescence, single point | activation, % at 9 µM | NIH3T3-HGL HSF-1 luciferase reporter, 8 h; 100% = twice DMSO control signal | 1.7% of 300,000 active;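 active = mean replicate activation of at least 50% with a set share of replicates each reaching 50%; inconclusive = only one of those two conditions met; inactive = mean below 50% and too few replicates reaching it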
DAX1 inh: DAX1 (NR0B1) inhibitors, primary screen, cell-based, HEK293, Gal4-DAX1, luciferase luminescence; Nuclear receptor subfamily 0 group B member 1 (Homo sapiens), P51843; inhibition, % at 6.75 µM; 0.99% of 340,000 active; HEK293 Gal4-DAX1 luciferase reporter;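 active = inhibition above the mean over all tested compounds plus 3 SD, cut at about 4.2% in these data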;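 also: inhibition shows as a rise in luminescence from relieved DAX1 repression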
HSF1 inhib: HSF1 inhibitors in luciferase reporter cells, primary screen, cell-based, NIH3T3, luminescence | NIH3T3-HGL HSE-luciferase, MG132-induced, luminescence 8 h; active compounds read low | activity change, negative = inhibition, % at 7.5 µM (by protocol) | 0.77% of 300,000 active | AID 2098, 2009;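 active = more than half of replicate wells show activity change below -50%, luminescence cut by over half; inconclusive = some wells, but at most half, below -50%; inactive = no replicate well below -50%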;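 also: luciferase reports HSF-1 transcriptional activity via heat shock element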
FXN GAA850 act: FXN promoter activators, primary screen, cell-based, luciferase luminescence, HEK293 lucGAA850. HEK293 lucGAA850 FXN promoter luciferase reporter, 24 h; percent of 10 µM SAHA response. 0.56% of 360,000 active. activation, % at 6 µM;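 active = activation above the average of all compounds screened plus 3 SD, cutoff fixed separately per campaign, cut at about 7.5% in these data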
Each line names hits and unclear results; the compound was inactive in the other large screens. Compounds with a hit are over-represented: about 5.4% of the library has one in this group of screens.

O=C(NCCCn1ccnc1)c1cc2ccccc2oc1=O	none
Nc1ccc(N2CCN(CCCCN3C(=O)C4CCCN4C3=O)CC2)cc1 (centres undefined)	none
COc1cc(CN2C[C@@H](CO)O[C@@H](n3cnc4c(N(C)C(C)C)ncnc43)C2)cc(OC)c1OC	none (no result: AHR act, HSF-1 act, DAX1 inh, HSF1 inhib)
CC(=O)c1cccc(N(CC(=O)Nc2ccccc2F)S(C)(=O)=O)c1	none
CC(=O)Nc1c(C(=O)c2ccccc2)oc2ccccc12	AHR act 109
O=C(CCNS(=O)(=O)c1ccc(OC(F)(F)F)cc1)Nc1cccc(S(=O)(=O)N2CCCC2)c1	none (no result: AHR act, HSF-1 act, HSF1 inhib)
CCCCn1c(N)c(N(CCOC)C(=O)c2c(-c3ccccc3)noc2C)c(=O)[nH]c1=O	none
CCOc1ccc(S(=O)(=O)N2CCOCC2)cc1NC(=O)CSCC(=O)Nc1ccc(OC)cc1	none (no result: AHR act, HSF-1 act, HSF1 inhib)
c1ccc2[nH]c(CSc3ncnc4c3oc3ccccc34)nc2c1	AHR act 53
CN1CCC(=NOc2ccc([N+](=O)[O-])cc2)CC1	DAX1 inh 4.7
Cc1cccc(N2CCN(C(=O)c3ccc(Cl)c(NC4=NC5CS(=O)(=O)CC5S4)c3)CC2C)c1 (centres undefined)	none
CC1(C)CC(=O)c2sc(NC(=O)c3ccccc3)nc2C1	HSF-1 act 54 (no result: DAX1 inh, FXN GAA850 act)
COc1ccc(-n2c(C)c(C(C)=O)c(C(C)=O)c2C)cc1	HSF1 inhib -64
COc1ccc(NC(=O)c2ccc(Cl)c(S(=O)(=O)NCC3CCCO3)c2)c(OC)c1 (centres undefined)	none
Cc1ccc(-c2cc(-c3ccc4c(c3)OCO4)c(C#N)c(N)n2)o1	AHR act 75
CSc1ccccc1OCc1cc(C(=O)N(C)Cc2ccc(C)o2)no1	HSF-1 act 57
Cc1ccc(Cl)cc1NC(=O)C[n+]1ccc(Cc2ccc([N+](=O)[O-])cc2)cc1	HSF-1 act 65
c1ccc(CSc2nnc(-c3ccco3)o2)cc1	none
Cc1ccccc1N1CCN(C2CCCN(C(=O)CSc3ccccn3)C2)CC1 (centres undefined)	none (no result: AHR act, HSF-1 act, HSF1 inhib)
Nc1nccc(-c2ccc(-n3cnc4ccccc43)cc2)n1	AHR act 47.5
COc1ccc(CNC(=O)CN2CCN(c3ccc(F)cc3)CC2)cc1	none
Cc1cc(C(=O)COC(=O)C23CC4CC(CC(O)(C4)C2)C3)c(C)n1C	DAX1 inh 4.5 (no result: HSF-1 act, HSF1 inhib)
Cn1c(CS(=O)Cc2c(Cl)cccc2Cl)nnc1SCc1ccc(Cl)cc1 (centres undefined)	HSF-1 act 61
O=c1c2cc(N3CCOCC3)ccc2[nH]c(=S)n1Cc1ccccn1	HSF-1 act 67
CC(C)c1ccc(CNc2ccc([N+](=O)[O-])cn2)cc1	HSF-1 act 71
CCCCNc1nc(Nc2ccc(C)c(Cl)c2)c2cnn(C)c2n1	AHR act 79, HSF-1 act 65
O=C(Nc1ccc(Cl)cc1)c1nc[nH]c1C(=O)NCCCCNC(=O)c1[nH]cnc1C(=O)Nc1ccc(Cl)cc1	none (no result: HSF-1 act, HSF1 inhib)
Cc1csc2c(=O)sc(NC(=O)c3ccc(F)cc3Cl)nc12	none
Cc1cc(C)c(O)c(-c2n[nH]c3c2C(c2cccc(O)c2)N(Cc2ccco2)C3=O)c1 (centres undefined)	AHR act 65
CC(=O)C1=C(O)C(=O)N(c2nccs2)C1c1ccccc1 (centres undefined)	HSF-1 act 60
Nc1nc(-c2ccc(Cl)cc2)nc(-c2ccc(Cl)cc2)n1	AHR act 70
Cc1ccc(Cl)cc1NC(=O)CCC(=O)O	DAX1 inh 5.0
CNC(=O)c1cc2c(s1)-c1ccccc1CC2	AHR act 75
Cc1ccc(C(=O)Nc2c(-c3cccs3)nc3cc(C)ccn23)cc1	none
O=c1c2cc(Br)ccc2[nH]c(=S)n1Cc1ccccc1	none
CC1CCN(C(=O)c2ccccc2SCC(=O)NCC2CCCCC2)CC1	none
CCOC(=O)N1CCN(S(=O)(=O)c2ccc(F)c(C(=O)Nc3ccc(C(C)C)cc3)c2)CC1	HSF-1 act 69
C=CCn1c(SCc2c(C)noc2C)nc2sc(C)c(C)c2c1=O	HSF-1 act 119
COc1ccc(CCN(C)C(=O)CN2C(=O)NC3(CCCc4ccccc43)C2=O)cc1OC (centres undefined)	none
O=C1NC(=O)N(Cc2ccccc2F)C1=O	none
O=C1Nc2c(ccc(Cl)c2Cl)C(=O)C1(F)c1ccccc1 (centres undefined)	AHR act 92
CCOc1ccccc1NC(=O)c1oc2ccccc2c1NC(=O)C1CCCO1 (centres undefined)	AHR act 49
C=CCn1c(P(=O)(O)c2ccccc2)nc2ccccc21	none
Cc1cccc(N(CC(=O)NCc2ccc(F)cc2)C(=O)c2csnn2)c1C	HSF-1 act 52
CC(C)c1ccc(NC(=O)Nc2cc3sccc3n2C)cc1	AHR act 48, HSF1 inhib -77
CC(C)C(=O)N1CCC1(C)C(=O)Nc1nc2ccccc2[nH]1 (centres undefined)	none (no result: AHR act, HSF-1 act, DAX1 inh, HSF1 inhib)
